Reference: PubChem BioAssay (NCATS)
Inconclusive results are not listed. The source made the active and inactive calls. Calls follow the shape of the dose curve; as a rule, active = well fitted inhibition curve with a large enough effect; inconclusive = small, poorly fitted or top-dose-only effect; inactive = flat fitted curve, though single readings scatter.

Tests used:
Assay in all cases: qHTS profiling for inhibitors of Plasmodium falciparum proliferation (AID 504749); also: nearly all actives have a fitted effect of over 60% in size
Settings in all cases: P. falciparum in erythrocytes, SYBR Green DNA, 72 h; series mostly up to 28.7 µM
CP315 = tested on: CP315
Procedure, shortened: (§1)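 Fluorescence of SYBR Green-bound parasite DNA, read at 485/535 nm, served as the growth measure. Infected erythrocytes were cultured with compound 72 h; artemisinin (0.29 uM) and DMSO wells defined the normalization range.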

CP325 = tested on: CP325
Procedure, shortened: as §1

CP329 = tested on: CP329
Procedure, shortened: as §1

CP335 = tested on: CP335
Procedure, shortened: as §1

DFO2036 = tested on: DFO2036
Procedure, shortened: as §1

DIV14 = tested on: DIV14
Procedure, shortened: as §1

DIV17 = tested on: DIV17
Procedure, shortened: as §1

DIV30 = tested on: DIV30
Procedure, shortened: as §1

Dd2 = tested on: Dd2
Procedure, shortened: as §1

ECU = tested on: ECU
Procedure, shortened: as §1

Measured: Potency

Nc1ccc(C(=O)O)c(O)c1
inactive: CP315 | CP325 | CP329 | CP335 | DFO2036 | DIV14 | DIV17 | DIV30 | Dd2 | ECU

CC1(C)C[C@@H]1C(=O)N/C(=C\CCCCSC[C@H](N)C(=O)O)C(=O)O
inactive: CP315 | CP325 | CP329 | CP335 | DFO2036 | DIV14 | DIV17 | DIV30 | Dd2 | ECU

C=CCN1C(=O)C(CC(C)C)NC1=S (stereo not given)
inactive: CP315 | CP325 | CP329 | CP335 | DFO2036 | DIV14 | DIV17 | DIV30 | Dd2 | ECU

CC1(C)S[C@@H]2[C@H](NC(=O)[C@H](NC(=O)N3CCN(S(C)(=O)=O)C3=O)c3ccccc3)C(=O)N2[C@H]1C(=O)O
inactive: CP315 | CP325 | CP329 | CP335 | DFO2036 | DIV14 | DIV17 | DIV30 | Dd2 | ECU

CCCCCCCCCCCCCCCC(=O)OC(C)C
inactive: CP315 | CP325 | CP329 | CP335 | DFO2036 | DIV14 | DIV17 | DIV30 | Dd2 | ECU

CCCCCCOc1ccccc1C(N)=O
inactive: CP315 | CP325 | CP329 | CP335 | DFO2036 | DIV14 | DIV17 | DIV30 | Dd2 | ECU

CCCCCCCCCCCCCCCCCC(=O)O
inactive: CP315 | CP325 | CP329 | CP335 | DFO2036 | DIV14 | DIV17 | DIV30 | Dd2 | ECU

O=C(O)[C@H](O)[C@@H](O)[C@H](O)[C@H](O)CO
inactive: CP315 | CP325 | CP329 | CP335 | DFO2036 | DIV14 | DIV17 | DIV30 | Dd2 | ECU

CN1CCN(c2cc3c(nn2)Oc2ccccc2N3C)CC1
inactive: CP315 | CP325 | CP329 | CP335 | DFO2036 | DIV14 | DIV17 | DIV30 | Dd2 | ECU

CC1(C)[C@@H](O)CC[C@]2(C)[C@H]3C(=O)C=C4[C@@H]5C[C@@](C)(C(=O)O)CC[C@]5(C)CC[C@@]4(C)[C@]3(C)CC[C@@H]12
inactive: CP315 | CP325 | CP329 | CP335 | DFO2036 | DIV14 | DIV17 | DIV30 | Dd2 | ECU

C#C[C@]1(O)CC[C@H]2[C@@H]3CCc4cc(O)ccc4[C@H]3CC[C@@]21C
inactive: CP315 | CP325 | CP329 | CP335 | DFO2036 | DIV14 | DIV17 | DIV30 | Dd2 | ECU

Cc1c(Nc2ncccc2C(=O)O)cccc1C(F)(F)F
inactive: CP315 | CP325 | CP329 | CP335 | DFO2036 | DIV14 | DIV17 | DIV30 | Dd2 | ECU

CCCOC(=O)c1ccc(O)cc1
inactive: CP315 | CP325 | CP329 | CP335 | DFO2036 | DIV14 | DIV17 | DIV30 | Dd2 | ECU

C=CCCCCCCCCC(=O)O
inactive: CP315 | CP325 | CP329 | CP335 | DFO2036 | DIV14 | DIV17 | DIV30 | Dd2 | ECU

O=C(O)[C@H](CC(=O)N1C[C@H]2CCCC[C@H]2C1)Cc1ccccc1
inactive: CP315 | CP325 | CP329 | CP335 | DFO2036 | DIV14 | DIV17 | DIV30 | Dd2 | ECU
